Our source for the growth values is PubChem BioAssay (NCI).

Compounds without any hit were thinned out: in the full panel of roughly 83,000, 20% have a hit.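 Cells were grown in 96-well plates and exposed to the test compound at a single concentration for 48 hours; results are reported as percent growth, with values below 10 considered active.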 Values without a mark were called inactive. Calls of active or inactive are those of the source.

In the assay the test system is HL-60(TB) leukemia. Description: NCI-60 one-dose screen, 48 h (100 = growth as untreated, 0 = no growth, -100 = all killed). To be noted: 10 µM unless noted.

With `CC(=O)CC(=O)N(C)C`, the growth is 114%.
Regarding `Cc1[nH]n(C(N)=S)c(=O)c1N=Nc1ccc(F)c(Cl)c1`, the growth was 90.6%.
Take `CCc1ccccc1-n1[nH]c(C)c(C=N)c1=O`: the growth is 98.3%.
In the case of `CCCCSc1cc(C)nc(N)n1`, the growth is 96.6%.
As for `Cc1ccc2nc3nc4ccc[nH]c4cc3c2c1`, the growth is 124%.
To `COc1cc(/C=N/Nc2nc(-c3ccc(F)cc3)c(C#N)c(N3CCOCC3)n2)ccc1O` belongs 72.5%; to `C[Se]C(=O)CC1=C2C=C(F)C=CC2/C(=C\c2ccc(S(C)=O)cc2)C1C` (stereo not drawn), -40% (active).
On to `CCOC(=O)c1c(C)[nH]c(CO)c1C`, for which the growth is 97.1%.
For the molecule `C=CCN1C(=O)[C@]2(SC1=S)[C@H](c1cccc(Cl)c1)CN(C)[C@]21C(=O)NC2C=CC(Cl)=C[C@H]21` (stereo partly drawn), the growth is -39.8% (active).
Regarding `Cc1c2ccncc2c(C)c2c1c1cc(CO)ccc1n2C`, the growth was 19.2%.
For `COP(=O)(OC)/C(=N\NS(=O)(=O)c1ccc(C)cc1)c1ccccc1`, the growth is 100%.
`CCN1C(=O)N(CC)C2C1NC(=O)N2/N=C/C=C/c1ccccc1` (stereo not drawn): the growth was 0.782% (active).
As to `O=S(=O)(O)C(C(I)I)S(=O)(=O)O`, the growth was 109%.
Consider `CC(C)=CCCC(C)c1ccc(C)c2c1OCN(CC1CCNCC1)C2` (stereo not drawn), for which the growth is 13.8%.
The figure for `CCOP(=O)(O)OP(=O)(O)OCC` is 94.1%; for `Cn1c2ccc(Br)cc2c2c3c(c4c5ccccc5[nH]c4c21)C(=O)N(O)C3=O` it is -58.6% (active).
For `O=C(NO)c1ccc(Cn2c(=O)n(CCc3ccccc3)c(=O)c3ccccc32)cc1`, the growth is 36.2%.
For `C=C(c1ccc(C(=O)O)c(F)c1)c1cc2c(cc1C)C(C)(C)CCC2(C)C`, the growth is 97.2%.
`Cc1ccc(-c2n[nH]c(=O)c3noc(-c4ccc(C)cc4)c23)cc1`: the growth is 6.11% (active).
Turning to `O=C(N/N=C/c1ccc([N+](=O)[O-])cc1)c1ccccc1Nc1cccc(C(F)(F)F)c1`, the growth was 108%.
Regarding `CCCOc1ccc(/C=N/Nc2cc(C)nc3ccc(Cl)cc23)cc1`, the growth is -48% (active).
For `CCC(C)(c1ccc(O)c(C)c1)c1ccc(O)c(C)c1`, the growth is 128%.
For `Cc1cc(C(=O)NOCCO)c(Nc2ccc(I)cc2F)n(C)c1=O`, the growth is 20.8%.
On to `COc1cc(/C=C2\CN(S(=O)(=O)c3ccc(C)cc3)C/C(=C\c3cc(CN4CCCC4)c(O)c(OC)c3)C2=O)cc(CN2CCCC2)c1O`, for which the growth is -33.6% (active).
The figure for `Oc1ccc(Cl)cc1-c1cc(-c2ccc(Cl)cc2)n[nH]1` is 60.4%; for `NS(=O)(=O)c1ccc(C(=O)N=Nc2c(O)[nH]c3c(F)cccc23)cc1` it is 102%; for `COc1ccc(/C=C(/C(=O)N2CCCC2)c2cc(OC)c(OC)c(OC)c2)cc1` it is -14.7% (active).
To `COC1CCC(N2C(=O)CNc3ncc(-c4ccc(C(C)(C)O)nc4)nc32)CC1` (stereo not drawn) belongs 11.2%; to `CCOC(=O)C1=C(C)NC(SCc2nnc(-c3ccc(Cl)cc3)o2)=NC1c1ccc(Cl)cc1Cl` (stereo not drawn), -6.39% (active).
The figure for `CCn1cc(C(=O)O)c(=O)c2cc(F)c(N3CCN(S(=O)(=O)c4c(C)cc(C)cc4C)CC3)cc21` is 73%.
Turning to `Cc1oc(-c2ccc(Cl)cc2Cl)cc1C(=O)Nc1nccs1`, the growth is 97.4%.
`C=C1C(=O)O[C@H]2[C@H]1CC/C(COC(=O)NCc1cc(OC)cc(OC)c1)=C\CC[C@@]1(C)O[C@@H]21`: the growth is -20.1% (active).
As to `CCN(CC)CC(O)c1cc(-c2ccc(Cl)cc2)nc2c(C)c(Cl)ccc12` (stereo not drawn), the growth was -71.5% (active).
In the case of `OC(COCc1ccccc1)COCc1ccccc1`, the growth is 91.8%.
Regarding `CCc1ccc(CCN2C(=O)c3ccccc3C2=O)nc1`, the growth is 120%.
For `Cc1cc(NC(=O)Nc2cc(Cl)ccc2C)no1`, the growth is 88.4%.
Turning to `C[n+]1cc2cc(C(N)=O)[nH]c3c(=N)c(Cl)c(N)c1c23`, the growth is 78.8%.
Regarding `COc1ccc(-c2nn(-c3cccc(Cl)c3)cc2-c2cc(-c3ccc(Br)cc3)[nH]c(=O)c2C#N)cc1`, the growth was 101%.
Turning to `CC(=O)O.CC(=O)O.O.[Fe]`, the growth was 114%.
`COc1cccc(CCC2C(=O)CCCC2=O)c1`: the growth was 87.2%.
The figure for `Fc1cnc(NC2CC2)nc1-c1cnc2ccc(N3CCOCC3)cn12` is -15.5% (active).
For `O=C(Nc1nn2c(-c3cc(C(F)(F)F)cc(C(F)(F)F)c3)nnc2s1)C1CCCC1`, the growth was -53.3% (active).
Consider `CC(=O)c1ccc(NC(=O)CSc2nnc(-c3cc(-c4ccc(C)cc4)nc4ccccc34)o2)cc1`, for which the growth is 80.6%.
As for `O=C1CC(c2ccc3c(c2)OCO3)Nc2cc3c(cc21)OCO3` (stereo not drawn), the growth is -22.9% (active).
Turning to `Cc1ccc(CN2CCC(C(=O)Nc3ccc(-c4cc5ccccc5[nH]4)cc3)CC2)o1`, the growth was 13.7%.
Regarding `CCOC(=O)c1cnc2ccc(Cl)cc2c1NCCCN(C)C`, the growth was -18.6% (active).
Consider `CCNCCNc1cc(-c2ccc(C#N)cc2)c(C#N)c2nc3ccccc3n12`, for which the growth was -45.4% (active).
To `Cc1cc(N)c2cc(NC(=O)/C=C\c3ccccc3Cl)ccc2n1` belongs -29.3% (active); to `Cc1ccc(S(=O)(=O)N/N=C2\CC3CCC2(C)C3(C)C)cc1` (stereo not drawn), 116%.
Take `COc1cc2c(c(OC)c1OC)-c1ccc(NNC(N)=S)c(=O)cc1[C@@H](NC(C)=O)CC2`: the growth was -13.9% (active).
To `N[C@@H]1CCCN(c2c(/C=C3\SC(=O)NC3=O)cccc2-c2ccccc2)C1` belongs 26.5%; to `COc1ccc2oc(=O)cc(-c3c(C#N)c(N)n4nc(N)c(C#N)c4c3C#N)c2c1`, 96.4%.
Turning to `CC(C)n1nc(C#Cc2cccc(NC(=O)c3cccc(C(F)(F)F)c3)c2)c2c(N)ncnc21`, the growth is -18.9% (active).
The figure for `COc1ccc(-c2cc(-c3ccccc3)nc(SCCCC(=O)NO)n2)cc1OC` is -12.2% (active).
For the molecule `CC(=O)NC(O)C(Cl)Cl` (stereo not drawn), the growth was 105%.
`O=[N+]([O-])c1cccc(/C=C/c2ccccn2)c1`: the growth was 120%.
For the molecule `Fc1cc(-c2nnc3sc(-c4ccc(Cl)cc4)nn23)c(Cl)cc1Cl`, the growth was 26.9%.
The figure for `CCN(CC)CCCC(C)Nc1ccnc(/C=C/c2ccc(Cl)cc2)c1` (stereo not drawn) is 65.9%.
`Nc1n[nH]c2cccc(C#Cc3cccc(NC(=O)c4ccc(N5CCOCC5)c(C(F)(F)F)c4)c3)c12`: the growth is 2.04% (active).
The figure for `Nc1nnc(CSc2nnc3n(Cc4ccccc4)c(=O)c4c5c(sc4n23)CCCC5)s1` is 76.9%.
Consider `COc1ccc(C(=O)/C=C/c2ccc(N3CCCCC3)cc2)cc1OC`, for which the growth was 78.9%.
With `CCCC(C)c1cc(Cc2cc(Cl)cc(Cl)c2O)c(O)c(Cc2cc(Cl)cc(Cl)c2O)c1` (stereo not drawn), the growth is 4.98% (active).
Take `CC(=O)OC[C@H]1OC(Sc2sc(C(=O)c3ccc(Br)cc3)c(N)c2-c2nc3ccccc3s2)[C@H](OC(C)=O)[C@@H](OC(C)=O)[C@H]1OC(C)=O` (stereo partly drawn): the growth is 105%.
The figure for `COc1cc(CNc2oc(-c3ccccc3)c(-c3ccccc3)c2C#N)cc(CN2CCN(C)CC2)c1O` is 75.7%.
For the molecule `CCCCCCNC(=O)Oc1ccc(/C(=C(\C)c2ccccc2)c2ccc(OCCN3CCCCC3)cc2)cc1`, the growth is 31.1%.
To `CC(=O)OC[C@H]1OC(Sc2sc(C(=O)c3ccc(Cl)cc3)c(N)c2-c2nc3ccccc3s2)[C@H](OC(C)=O)[C@@H](OC(C)=O)[C@@H]1OC(C)=O` (stereo partly drawn) belongs 108%; to `Cc1cc(N2CCN(c3ccnc4cc(Cl)ccc34)CC2)nc(N2CCOCC2)n1`, 69.5%.
Regarding `CN(C)c1nc(N)c(N=O)c(N)n1`, the growth was 106%.
Take `CC(=O)c1ccc(Cc2ccc(C(C)=O)s2)s1`: the growth was 86.5%.
Turning to `c1ccc([P+](CCCc2n(Cc3ccc4ccccc4c3)c3ccccc3[n+]2Cc2ccc3ccccc3c2)(c2ccccc2)c2ccccc2)cc1`, the growth was 22.6%.
To `CC(C)(C)c1cc(C(C)(C)C)cc(S(=O)(=O)Nc2cc3ccccc3cc2C(=O)NCCN)c1` belongs -19.8% (active); to `CN(C)c1ccc(-c2c(C#N)c(N)n3nc(N)c(C#N)c3c2C#N)cc1`, 95.7%.
The figure for `C=C(CN1CC=CCC1)[C@@H]1CC[C@]2(CO)CC[C@]3(C)[C@H](CC[C@@H]4[C@@]5(C)CC[C@H](O)C(C)(C)[C@@H]5CC[C@]43C)[C@@H]12` is 99.9%.
